From PubChem BioAssay
ROMK primary: human ROMK K+ channel modulation, primary screen | P48048 | Tet-inducible ROMK, thallium flux fluorescence; actives lie on both sides | B-score at 10 µM | hit rate 2% among 130,000;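 active means signal ratio slope over the read window, or its plate-corrected B-score, at least 3 SD from the plate mean, either direction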;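 further: B-score of the F/F0 ratio slope over 7 to 12 s after thallium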
p97 ATPase inh: human p97 ATPase inhibition. hit rate 0.42% among 220,000. P55072. inhibition, % at 8 µM. recombinant p97 ATPase, Kinase-Glo ATP luminescence, 3 h; in the data active means inhibition above about 15%;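 further: 0% = DMSO vehicle and 100% = wells lacking enzyme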
INS promoter inh: TRM-6 insulin promoter activity inhibition | AID 1273 | inhibition, % at 2 µM | TRM-6 cells (human fetal islet line), insulin promoter-eGFP reporter, imaging; reporter expression induced with tamoxifen | hit rate 0.9% among 130,000;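 active means inhibition above the mean plus 3 SD, with well images judged a real hit on visual review, cut at about 60% in these data, passing the limit was not always enough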
L major viab: Leishmania major promastigote growth inhibition | AID 1063 | Leishmania major promastigotes, resazurin fluorescence viability | hit rate 9% among 200,000 | inhibition, % at 10 µM; in the data active means inhibition above about 50%;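 further: promastigotes grown with compound for 44 hours at 28 °C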
PTEN del growth: PTEN-deleted cell growth suppression; viability, % at 10 µM; hit rate 1.2% among 140,000; HCT116 PTEN-null viability, CellTiter-Glo, 60 h; hits give low values;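 active means viability at or below a set limit, 4 SD under the median of all tested compounds, cut at about 3.7% in these data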;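 further: PTEN knockout HCT116 line with beta catenin targeted HCT116 as companion control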
HCT116 bCat-KO: beta-catenin-lacking colon tumor cell growth suppression; HCT116 beta-catenin knockout viability, CellTiter-Glo, 60 h; hits give low values; viability, % at 10 µM; hit rate 1.5% among 140,000; AID 818;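 active means viability at or under a set limit, the compound median less 4 SD, cut at about 6% in these data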;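 further: 0% = Hyamine 1622 control at 20 µM and 100% = untreated cell control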
The depositor's hits bear a star; ? = inconclusive; . = no result shown. Rows were chosen to be rich in hits. Some 10% of all compounds tested hit in one or more screens of this group.

SMILES	ROMK primary	p97 ATPase inh	INS promoter inh	L major viab	PTEN del growth	HCT116 bCat-KO
CC1CN(c2ccc(C(F)(F)F)cc2[N+](=O)[O-])CCN1S(C)(=O)=O (centres undefined)	-1.2	-1	-57	77*	71	80
COCCNC(=S)N/N=C(\C)c1ccccc1O	-0.017	5	-331	-4	8	4.2*
COc1ccc(-c2[nH]c(-c3ccc(C)cc3)nc2SCC(=O)NC2CCCC2)cc1	0.67	-5	-12	84*	45	48
CCCCCC/C(=N/O)c1ccccn1	.	0	.	91*	4	4.2*
O=C(Nc1ccc(OC(F)(F)F)cc1)Nc1cccc([N+](=O)[O-])c1	.	6	.	100*	3.5*	2.9*
O=C(Nc1ccc(F)c(Cl)c1)N1CCCC1	0.012	0	.	99*	.	.
O=C1/C(=C/c2cccc([N+](=O)[O-])c2)CCc2ccccc21	0.17	0	8	95*	2.0*	3.2*
Cc1nc(-c2ccc(NC(=O)c3ccccc3Br)cc2)cs1	0.2	0	26	71*	94	89
OCCC1CN(Cc2nc3ccccc3s2)CCN1CCc1ccccc1 (centres undefined)	0.044	4	.	84*	.	.
CCCCc1ccc(NC(=S)NCc2ccccc2OC)cc1	-0.54	-3	.	34	.	.
C#CCSc1nc2[nH]ncc2c(=O)[nH]1	0.019	-4	28	53*	91	90
CCc1cc(C)cc(OCCNC(=O)c2ncn[nH]2)c1	0.89	-1	-369	1	92	86
O=[N+]([O-])c1ccc(NCCNS(=O)(=O)c2ccccc2)cc1	-1.6	3	.	-1	.	.
CCOc1ccc(OCCOCCN2CCOCC2)cc1	0.69	-5	-31	94*	85	94
O=C(Cc1ccccc1)c1c[nH]c(C(=O)NCCCN2CCOCC2)c1	-0.91	5	.	-8	.	.
COc1ccc(OCC(O)CNc2ccc(Br)cc2)cc1 (centres undefined)	.	-6	-59	1	97	92
CCNC(=S)NC1CC2CCC(C1)N2Cc1ccccc1 (centres undefined)	.	7	30	27	95	88
CCOC(=O)CNS(=O)(=O)c1ccc2c3c(cccc13)C(=O)N2CC	1.2	5	.	1	.	.
Cc1ccc(C)c(OCC(O)CN2C(C)CCCC2C)c1 (centres undefined)	.	0	-41	44	78	79
COc1ccc(C2=NOC(COc3ccc4c(C)cc(=O)oc4c3)C2)c(OC)c1 (centres undefined)	.	0	.	.	.	.
CCC(=O)N1CCN(c2ccc(NC(=O)c3ccc([N+](=O)[O-])o3)cc2)CC1	-0.36	1	.	100*	.	.
CCOC(=O)c1ccc(N2CCN(C(C)=O)CC2)c(NC(=O)c2cccnc2)c1	-0.15	0	.	-3	.	.
CCCN(CCC)CCNC(=O)C(NS(=O)(=O)c1ccc2c(c1)CCC(=O)N2)c1ccccc1 (centres undefined)	.	1	29	-3	91	90
COc1cccc(C(=O)NN2C(=S)N(c3ccccc3)C(=O)C2CC(N)=O)c1 (centres undefined)	0.54	3	.	.	.	.
O=C(CSc1ncccc1-c1nc2ccccc2[nH]1)Nc1ccc2c(c1)OCCO2	-0.52	5	17	73*	82	83
SMILES	ROMK primary	p97 ATPase inh	INS promoter inh	L major viab	PTEN del growth	HCT116 bCat-KO
Cc1nccn1CC(=O)N/N=C/c1cccc(O)c1	0.61	0	3	61*	87	98
O=[N+]([O-])c1cc(/C=N/NC(=S)Nc2ccccc2Cl)ccc1Cl	0.11	2	.	11	.	.
CCOC(=O)c1cc2c(=O)n3ccccc3nc2n(C(C)C)c1=NC(=O)c1ccncc1	1.6	2	-86	52*	79	92
CC(CCCC(C)(C)O)CC1C2=C(CCCC2=O)OC2=C1C(=O)CCC2 (centres undefined)	-0.6	4	67	-4	.	.
COc1ccc([N+](=O)[O-])cc1N(CC(=O)NCCC1=CCCCC1)S(C)(=O)=O	0.66	3	43	71*	98	81
COc1cc(OC)c(NC(=O)c2c(-c3ccccc3)noc2C)cc1Cl	.	1	79*	94*	91	93
COc1ccc(CN2CCC(CO)(CCOc3ccccc3)CC2)c(OC)c1C	0.24	-10	.	43	.	.
O=C(Nc1ccccc1)N1CC=C(c2ccccc2)CC1	0.16	-2	75*	81*	111	94
CC(C)(C)c1cc(NC(=O)CSc2nncs2)n(-c2ccccc2)n1	1.8	-8	-35	55*	92	91
Cc1ccc(S(=O)(=O)Nc2nc3ccccc3nc2NCc2ccco2)cc1	-0.89	5	19	5	57	52
COc1ccc(CCNC(=O)CC(c2ccccc2)c2cccc(C)c2O)cc1OC (centres undefined)	-0.44	1	.	7	.	.
COC(=O)C(CCSC)NC(=O)c1cc2c(n(-c3ccccc3)c1=O)CC(C)(C)CC2=O (centres undefined)	.	2	-8	84*	94	90
CS(=O)(=O)N1CCCC(C(=O)Nc2ccc3c(c2)OCCO3)C1 (centres undefined)	.	3	.	-8	.	.
COCc1ccc(CN2CCCC(CO)(Cc3cccc(OC)c3)C2)o1 (centres undefined)	.	-1	.	.	.	.
Cc1ccc(S(=O)(=O)N2CCCC2C(=O)Nc2nc3ccccc3s2)cc1 (centres undefined)	.	-5	31	19	67	76
CCN(CC)c1ccc(NC(=O)c2cccc(C)c2)cc1S(=O)(=O)Nc1ccccc1OC	0.031	6	39	97*	81	81
O=C(C1=NN[C@@H]2C(=O)N(c3cccc(C(F)(F)F)c3)C(=O)[C@H]12)c1cnccn1	-0.0012	5	.	.	.	.
Cc1ccc(-c2cc(C(=O)N/N=C/c3c(C)nn(-c4ccccc4)c3C)n[nH]2)s1	1.9	1	-146	58*	22	24
Cc1cc(/C=C(\C#N)C(=O)NCc2ccco2)c(C)n1C1CCCC1	-0.95	-5	-53	72*	89	100
O=C(CNCc1ccco1)Nc1ccc(Oc2ccccc2)cc1	-0.44	2	21	-9	.	.
O=C(CCc1nnc(-c2ccsc2)o1)N1CCCCC1CCn1ccnc1 (centres undefined)	-2	-4	-39	6	.	.
Cc1nn(-c2ccccc2)c(N)c1N=Nc1cccnc1	0.13	3	0	20	.	.
CCN(CC)c1ccc(NC(=O)OC)cc1	.	-4	-86	6	88	72
CC(Sc1ncnc2ccccc12)C(=O)Nc1ccc2c(c1)OCO2 (centres undefined)	.	-2	-5	80*	71	67
CC(=O)C(Sc1nc(N2CCOCC2)nc(N2CCOCC2)n1)C(=O)Nc1ccccc1 (centres undefined)	.	2	69	5	84	87
CC1=C(C(=O)Nc2ccccc2)C(c2ccncc2)C(C#N)=C(SCC(=O)NC(C)C)N1 (centres undefined)	1.2	-6	?	89*	98	104
CCOc1ccc(C(C(=O)NC2CCCCC2)N(C(=O)Cc2cccs2)c2ccc(-n3cnnn3)c(OC)c2)cc1 (centres undefined)	-1.4	7	.	38	3.3*	6
O=C(NCCc1ccccc1)C1CCN(C2CCN(C(=O)CC3=CCCCC3)CC2)CC1	-0.27	3	.	-1	.	.
